Rv3671c inh – Rv3671c (M. tuberculosis) protease inhibition | P9WHR9 | inhibition, % at 5.96 µM | 320,000 compounds, 0.048% hits | AID 2606; in the data active means inhibition above about 38%;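 further: extracellular domain of Rv3671c used as enzyme; 0% = enzyme with DMSO and 100% = no enzyme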
Target sequence (P9WHR9 whole entry, looked up, the tested form may be a part): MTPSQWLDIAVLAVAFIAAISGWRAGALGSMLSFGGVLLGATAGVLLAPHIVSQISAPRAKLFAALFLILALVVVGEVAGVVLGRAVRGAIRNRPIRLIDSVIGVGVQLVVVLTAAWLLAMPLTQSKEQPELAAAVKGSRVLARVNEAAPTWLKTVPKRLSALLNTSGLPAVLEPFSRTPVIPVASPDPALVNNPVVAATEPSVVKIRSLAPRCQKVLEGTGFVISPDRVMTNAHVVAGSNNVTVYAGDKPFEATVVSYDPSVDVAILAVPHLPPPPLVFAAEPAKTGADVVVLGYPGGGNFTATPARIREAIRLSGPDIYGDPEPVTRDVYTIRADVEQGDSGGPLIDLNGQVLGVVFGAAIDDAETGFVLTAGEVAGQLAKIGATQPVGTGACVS
Mtb UGM inh – Mtb UDP-galactopyranose mutase inhibition. purified UGM, fluorescence polarization probe displacement. 320,000 compounds, 0.06% hits. inhibition, % at 10 µM. P9WIQ1. AID 504406; in the data active means inhibition above about 10%, passing the limit was not always enough
FadD28 FP inh – M. tuberculosis FadD28 bisubstrate binding inhibition | AID 588549 | inhibition, % at 12.5 µM | 360,000 compounds, 0.22% hits | FadD28 bisubstrate probe binding, fluorescence polarization; in the data active means inhibition above about 8.5%, passing the limit was not always enough
PrP 5UTR inh – suppresses PrP 5' UTR mRNA reporter expression | cell-based PrP 5' UTR mRNA reporter, plate reader | inhibition, % (test concentration not listed) | 340,000 compounds, 0.35% hits | AID 488862; in the data active means inhibition above about 52%; further: 0 = median of the neutral control wells
PriA SSB inh – inhibitors of Klebsiella pneumoniae PriA binding to SSB C-terminal tail; AlphaScreen SSBct-PriA binding, biotinylated peptide; inhibition, % at 33 µM; 430,000 compounds, 0.6% hits; AID 1272365; in the data active means inhibition mostly above about 37%, no sharp cut-off; inactive means mostly below about 20%;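 further: plate controls were negative control peptide for no effect and reference peptide for full effect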
PrPC surface inh – reduces human prion protein on the cell surface; P04156; cell surface PrPC, TR-FRET read-out; inhibition, % at 13.8 µM; 370,000 compounds, 0.43% hits; in the data active means inhibition above about 24%; further: 0% = median of the test wells and 100% = reference compound wells
* marks the source's active call; other numbers are inactive results; i = inactive; nt = no result shown; ! = not confirmed by another sample. In the library only some 1.2% were active in any assay of this set; here they are far more common.

SMILES | Rv3671c inh | Mtb UGM inh | FadD28 FP inh | PrP 5UTR inh | PriA SSB inh | PrPC surface inh
Cc1nnc(NC(=O)c2sc3nc(-c4cccs4)cc(C(F)(F)F)c3c2N)s1 | -2.2 | 2.4 | 9.4* | -3.9 | -1.8 | -5.4
O=C(O)c1ccc(NC2=C/C(=N/S(=O)(=O)c3cccs3)c3ccccc3C2=O)cc1 | nt | nt | 6.0 | nt | nt | -27.5
CC(=O)Oc1cccc2c1C(=O)c1c(OC(C)=O)cc(C(=O)O)cc1C2=O | -6.8 | -0.8 | 3.1 | -11.7 | -1.2 | -27.6
CCOc1ccc(CC(=O)N2CCN(c3ccc(-c4ccccc4OC)nn3)CC2)cc1 | nt | nt | nt | nt | -2.0 | nt
O=C1CSC(=S)N1N=Cc1ccc(O)c(O)c1O | nt | nt | nt | nt | 99.8* | nt
COc1nn(C)cc1C(=O)NCCn1ccn2nccc12 | nt | nt | nt | nt | 1.0 | nt
O=C(COc1ccnc2c1CCCC2)NCc1ccccc1F | nt | nt | nt | nt | 7.0 | nt
Cc1cc2nc3c(=O)n(CCc4ccccc4)c(=O)[nH]c3nc2cc1N | -8.8 | 17.1* | -1.8 | -5.0 | -13.9 | -7.8
CNC(=O)c1cc(Br)c(C)c(C)c1C | nt | nt | nt | nt | -22.0 | nt
COc1cc([N+](=O)[O-])c(OC)cc1Nc1ccccc1C(=O)O | nt | nt | nt | nt | nt | -31.8
COc1ccc(-n2c(=O)[nH]cc(C(=O)Nc3ccc(C(C)=O)cc3)c2=O)cc1OC | nt | nt | nt | nt | -8.0 | nt
COCCN1CCCc2ccc(N)cc21 | nt | nt | nt | nt | 79.0* | nt
CCN(CC)c1ccc(NC2CC(=O)N(CCc3ccc(OC)cc3)C2=O)cc1 (centres undefined) | 1.0 | -1.6 | 8.7* | -15.0 | 44.5 | -0.4
CCOC(=O)c1csc(NC(=O)c2ccccc2Cl)n1 | nt | nt | nt | nt | 2.0 | nt
CC(=O)c1c(C)[nH]c(C(=O)COc2cc(C)ccc2C(C)C)c1C | -8.6 | -0.9 | 0.1 | -2.6 | -3.6 | 26.2*
CC(=O)/C(=N/Nc1ccccc1[N+](=O)[O-])N1CCCc2ccccc21 | 10.1 | 1.3 | -4.3 | nt | nt | -4.3
Cn1ccc(C(=O)Nc2ccccc2-c2nc3ccccc3[nH]2)n1 | nt | nt | nt | nt | 2.0 | nt
COc1ccc(CCC(=O)NCC(c2cccn2C)N2CCc3ccccc3C2)cc1 (centres undefined) | nt | nt | nt | nt | -13.0 | nt
C=C1C(=O)[C@]23C[C@H]1CCC2[C@@]1(C)C(C[C@@H]3O)[C@](C)(C(=O)OC)CC[C@@H]1O (some centres undefined) | nt | nt | 0.6 | nt | nt | 5.2
COc1ccc(Cn2c3ccc(OC)cc3c3nc4ccccc4nc32)cc1 | 6.5 | 2.4 | -1.3 | -21.4 | -9.0 | -7.1
COc1ccc(Br)c(C(=O)NCC[C@H](O)C2CCOCC2)c1 | nt | nt | nt | nt | -4.0 | nt
CCCCNC(=O)CSc1nc(COc2ccccc2)nc2ccccc12 | -4.1 | -1.5 | -1.5 | -9.6 | -18.4 | 17.0
COc1ccc(OC)c(-c2ccc(=O)n(CC(=O)N3CCCC3)n2)c1 | nt | nt | nt | nt | -12.0 | nt
CCOC(=O)C(C)Oc1ccc2c(c1)O/C(=C\c1c(F)cccc1Cl)C2=O (centres undefined) | nt | nt | nt | nt | -1.0 | nt
Cc1cccc(Cn2cnc3c(cnn3CCNC(=O)CCC3CCCC3)c2=O)c1 | nt | nt | nt | nt | 4.0 | nt
SMILES | Rv3671c inh | Mtb UGM inh | FadD28 FP inh | PrP 5UTR inh | PriA SSB inh | PrPC surface inh
COc1cc(OC)c(OC)cc1/C=C1\Oc2cc(OCC(=O)N3Cc4ccccc4C[C@H]3C(=O)O)ccc2C1=O | -12.1 | -7.3 | 11.8* | -13.4 | -3.6 | nt
Cn1cc(OCc2ccccc2)c(=O)cc1C(=O)NCc1ccncc1 | nt | nt | nt | nt | -9.0 | nt
COc1ccc(C=NNc2ccc(S(=O)(=O)Nc3ccccc3C(=O)O)cc2[N+](=O)[O-])c(OC)c1 | 27.3 | 2.8 | 31.7* | -8.8 | 46.4* | nt
CC[C@H](C)/C=C(C)/C=C/C1=CC2=C(Cl)C(=O)[C@](C)(OC(C)=O)C(=O)C2=CO1 | 8.8 | nt | 17.2* | -21.1 | 4.6 | nt
Cc1cccc2nc(-c3ccco3)c(Nc3ccccc3)n12 | 3.7 | 0.9 | -1.9 | -29.2 | 4.9 | 1.0
Cc1noc(C)c1CCC(=O)N1CCc2nc3ccc(F)cn3c(=O)c2C1 | nt | nt | nt | nt | -4.0 | nt
N#C/C(=C/c1ccc(-c2ccc(S(N)(=O)=O)cc2)o1)c1nc2ccccc2s1 | -58.8 | 3.8 | 20.5* | -76.6 | 0.2 | 2.0
COc1ccc(NC(=O)CCCC(=O)O)c(OC)c1 | nt | nt | nt | nt | 4.0 | nt
Cc1cc(C)n(-c2nnc(C)c(=O)[nH]2)n1 | -12.8 | 0.9 | -4.2 | -18.7 | 73.5* | -1.2
O=C(O)c1ccccc1NS(=O)(=O)c1ccc(NN=Cc2ccc(O)c(O)c2)c([N+](=O)[O-])c1 | nt | nt | nt | nt | 44.2* | nt
CCN1CCN(c2ncnc3scc(-c4ccc(F)cc4)c23)CC1 | nt | nt | nt | nt | 3.0 | nt
CCc1cccc(NC(=S)Nc2cccc3ccccc23)c1 | 5.6 | 2.4 | -1.5 | -9.6 | 38.5* | 3.7
COC(=O)c1ccc(NC(=O)CSc2ccc(-c3ccccn3)nn2)cc1 | -2.4 | 0.4 | -0.1 | -22.2 | 37.0*! | -1.2
C=CC(C)(C)c1c2occc2c(O)c2ccc(=O)oc12 | 1.4 | nt | 14.2* | 4.1 | -7.1 | -2.6
COc1cc(/C=C2/C(=O)NN(c3ccc(Cl)cc3)C2=O)cc(OC)c1O | -6.1 | -16.1 | 8.9* | -5.9 | 21.3 | -3.6
CCCc1c(-c2cccc(Cl)c2)ncn1Cc1cccc(-c2ccccc2)c1 | nt | nt | nt | nt | nt | 4.4
O=C(NCc1nnc(SCC(=O)N2CCOCC2)o1)c1ccccc1 | nt | nt | 0.6 | nt | 56.0* | -0.4
COc1cccc(C2=CC(c3cc(OC)ccc3OC)n3nnnc3N2)c1 (centres undefined) | -4.5 | 1.5 | -0.6 | -23.7 | -36.6 | -2.8
C=C(C)C(=O)Nc1cccc(C2=NOC3(C2)C[C@@H](C(N)=O)N(C(=O)c2cc([N+](=O)[O-])cc([N+](=O)[O-])c2)C3)c1 (some centres undefined) | -2.7 | -0.6 | -3.5 | -9.2 | 8.8 | -43.4
c1ccc(-c2csc(Nc3ncccn3)n2)nc1 | nt | nt | nt | nt | 69.9* | nt
Cc1cccc(Nc2nc(N)c([N+](=O)[O-])c(N3CC(C)CC(C)C3)n2)c1 (centres undefined) | -10.6 | -1.1 | -2.4 | -9.0 | 50.1* | -0.3
O=C1c2ccccc2C2=Nc3ccccc3SC(c3cccc(F)c3)C12 (centres undefined) | -43.6 | nt | -6.0 | -15.2 | 27.4 | 6.0
CCOc1cccc2sc(N(CCCN(C)C)C(=O)c3ccc(S(=O)(=O)N(C)Cc4ccccc4)cc3)nc12 | -3.8 | 3.4 | -1.0 | 2.6 | 38.0*! | -24.4
CCOc1cc(Br)cc(C(c2c(C(=O)O)[nH]c3ccccc23)c2c(C(=O)O)[nH]c3ccccc23)c1O | 5.9 | 3.2 | 32.5* | -14.7 | -9.9 | 5.3
Cc1cccc(N/C=C/C(=C(C#N)C#N)N(C)C)c1 | 7.2 | 0.1 | 11.0* | 6.1 | 1.2 | 5.6
CCOC(=O)c1c(C)oc2c1c1c(c3ccccc32)OCN(Cc2ccccn2)C1 | -20.5 | 0.7 | -0.3 | -81.7 | 57.0* | -11.6
COc1cc(Br)cc2cc(C(=O)Oc3cccc4cccnc34)c(=O)oc12 | nt | nt | nt | nt | 89.0* | nt
C=CCN=C1NN=C(c2cc(C)n(CCOC)c2C)CS1 | 4.4 | -0.7 | -0.1 | 46.1 | -2.7 | 10.9
